# The OligoGym collection
# Experiments:
# Test in all cases: pooled miR-30 sensor sort-seq; sequence = guide strand
# Details in all cases: shRNA
# RASSF8 = molecular target: RASSF8
# RASSF3 = molecular target: RASSF3
# RASSF5 = molecular target: RASSF5
# RBFOX1 = molecular target: RBFOX1
# RBMY1E = molecular target: RBMY1E
# RDH8 = molecular target: RDH8
# REST = molecular target: REST
# REPS2 = molecular target: REPS2
# RERG = molecular target: RERG
# RET = molecular target: RET
# RGS9 = molecular target: RGS9
# RNPC3 = molecular target: RNPC3
# Also: reference of the scale not given here.
sequence,measurement,setting,value
TATTTCTTGAAGTTGATCCTTC,sensor-assay potency score (higher = more potent),RASSF8,0.825
TTTATGAACTTTCTCTTTGATC,sensor-assay potency score (higher = more potent),RASSF3,-0.905
TCTCTTTCTCAACATCTTGTTG,sensor-assay potency score (higher = more potent),RASSF3,-1.22
TTGATTGATTTGTCAATCTGAG,sensor-assay potency score (higher = more potent),RASSF8,-0.187
TTAATTTGTTTTCACATTCTGT,sensor-assay potency score (higher = more potent),RASSF8,-0.415
TGAAGCTACACGAACAAGCTTG,sensor-assay potency score (higher = more potent),RASSF5,0.101
TTTCTCTTTGATCTCCTCTTTG,sensor-assay potency score (higher = more potent),RASSF3,-0.943
TATTTATGAACTTTCTCTTTGA,sensor-assay potency score (higher = more potent),RASSF3,-0.498
TTAAGTGTGAACAACAGGCACC,sensor-assay potency score (higher = more potent),RASSF5,-0.19
TTAGCTTCTTCAACTCATCTGC,sensor-assay potency score (higher = more potent),RASSF8,0.759
TCTTTGATCTCCTCTTTGCTGA,sensor-assay potency score (higher = more potent),RASSF3,-0.385
TTGTCTGAGGTCCGGATCCCGG,sensor-assay potency score (higher = more potent),RBFOX1,-1.44
TGTATTTATGAACTTTCTCTTT,sensor-assay potency score (higher = more potent),RASSF3,-0.702
TTCTCCTTTAGCACAAAGCTGA,sensor-assay potency score (higher = more potent),RASSF5,-0.406
TAAGTTGTATTTATGAACTTTC,sensor-assay potency score (higher = more potent),RASSF3,-0.5
TTGTCCGTCCTTGTGTATCCGC,sensor-assay potency score (higher = more potent),RASSF5,-0.676
TTCAAGGTCATCTTCAACTTGT,sensor-assay potency score (higher = more potent),RASSF3,0.533
TTGATCTTTTGCTCTAGACGGA,sensor-assay potency score (higher = more potent),RASSF8,-0.232
TTGTCTGTGACTGCTAAGTTGT,sensor-assay potency score (higher = more potent),RASSF3,-0.937
TTCTAGAACTTAACAACTCCAC,sensor-assay potency score (higher = more potent),RBFOX1,-0.286
TACATCGTTTCTTTTGATCTTT,sensor-assay potency score (higher = more potent),RASSF8,-0.624
TTTGCAGTTATTCAGCACCTTT,sensor-assay potency score (higher = more potent),RASSF8,-1.3
TCGCGTGTTGTAGCTGTCGATC,sensor-assay potency score (higher = more potent),RASSF5,-1.47
TTCATCTTCTTCCTTGTCCAAG,sensor-assay potency score (higher = more potent),RASSF3,-0.91
TTTACAGTTAGTGCAGCGCAGC,sensor-assay potency score (higher = more potent),RASSF5,-1.3
TTTGATCTCCTCTTTGCTGAGG,sensor-assay potency score (higher = more potent),RASSF3,-0.279
TTATATATAGCTATATGCCTTT,sensor-assay potency score (higher = more potent),RASSF5,-0.531
TATTTCATTAGATTCCAGCTGT,sensor-assay potency score (higher = more potent),RASSF8,1.11
TTCTATTTCATTAGATTCCAGC,sensor-assay potency score (higher = more potent),RASSF8,-0.148
TAGCTGTCGATCTTCTGCTTGA,sensor-assay potency score (higher = more potent),RASSF5,-0.141
TTCTCTATAAGGGTGTACCTTC,sensor-assay potency score (higher = more potent),RASSF8,-0.973
TAAGGCTATGACAACCTCCTGG,sensor-assay potency score (higher = more potent),RASSF8,0.0646
TTATTTGTCATTACACGTGCTG,sensor-assay potency score (higher = more potent),RBFOX1,0.199
TTACATAATATAGCACTCTGGA,sensor-assay potency score (higher = more potent),RBFOX1,-0.421
TTGAAGTTGATCCTTCAGCTGT,sensor-assay potency score (higher = more potent),RASSF8,-0.249
TTCTGGAAGAGCACTTGTCCGT,sensor-assay potency score (higher = more potent),RASSF5,-0.498
TTCCACCATAGGACATCCGAGG,sensor-assay potency score (higher = more potent),RBMY1E,-1.61
TTTCTCGGGAACTTCGACGATT,sensor-assay potency score (higher = more potent),RBMY1E,-0.472
TTGAGCGTGGTCAGCGGCGAGT,sensor-assay potency score (higher = more potent),RDH8,-1.34
TTTCACTTTTGAGACATCCATT,sensor-assay potency score (higher = more potent),REST,-1.15
TTCTTTGACATCATAAAGCGAG,sensor-assay potency score (higher = more potent),REPS2,-0.889
TTTGATCTCATCTAGGATGTTC,sensor-assay potency score (higher = more potent),RERG,0.194
TATCTGAACAGGCTCCTTCTGG,sensor-assay potency score (higher = more potent),REST,-0.749
TATCTTAACAGGTTCCTTCTGG,sensor-assay potency score (higher = more potent),REST,0.123
TTTGCTGTAATCTTTTCCCTTT,sensor-assay potency score (higher = more potent),REST,-0.0854
TATTTGAACTGTAAATATCTGG,sensor-assay potency score (higher = more potent),REST,-0.000404
TTAGACACATTTATTCAGCTGT,sensor-assay potency score (higher = more potent),RERG,0.3
TTTGTTTCCAACCAAGATGAGA,sensor-assay potency score (higher = more potent),RERG,-1.39
TAAACATCTCGGGACAAGCCGA,sensor-assay potency score (higher = more potent),RET,-0.999
TAGAGTTCCTTCTATTTCCTGT,sensor-assay potency score (higher = more potent),RERG,0.463
TTGAACTGTAAATATCTGGAGC,sensor-assay potency score (higher = more potent),REST,-0.111
TACAATTTGATGACATGTGGGT,sensor-assay potency score (higher = more potent),RET,0.209
TAATTTTTCTTACTGTACCTGG,sensor-assay potency score (higher = more potent),RERG,0.0466
TCTTCTGTGCTAACCTGCCTGG,sensor-assay potency score (higher = more potent),RERG,-0.541
TAGAGTTTGTTTTCAATCCATG,sensor-assay potency score (higher = more potent),RET,-0.723
TTTCTTAGCACTGTGAACTCTG,sensor-assay potency score (higher = more potent),REST,0.443
TTCTTGATGAACCTCCTTGAGC,sensor-assay potency score (higher = more potent),REPS2,-1.27
TTGACATGCGTGGTGGAGCTGC,sensor-assay potency score (higher = more potent),RERG,-0.453
TAATTCTACATCTTCTACTAGC,sensor-assay potency score (higher = more potent),RERG,-0.25
TTCAATAAGGACTTGCTCCTTC,sensor-assay potency score (higher = more potent),REST,0.499
TTCCGGTTGAGAACCAGCCTAT,sensor-assay potency score (higher = more potent),RET,-0.898
AACAACTTCATCATCGATGGTT,sensor-assay potency score (higher = more potent),RERG,-0.0718
TTCTACATCTTCTACTAGCATT,sensor-assay potency score (higher = more potent),RERG,-1.27
TGTTCTTCTGTTATCCTCCAGG,sensor-assay potency score (higher = more potent),REPS2,-0.549
TTAAGCATATCTGAAAACCAAA,sensor-assay potency score (higher = more potent),RET,-1.63
TTGGTCTTCGAGCTCTTGCCTT,sensor-assay potency score (higher = more potent),REST,-0.836
TTCATCTTCATCAATTTCCTGA,sensor-assay potency score (higher = more potent),REST,0.487
TTGTCTGGCCTCTCCATCCGGT,sensor-assay potency score (higher = more potent),RET,-0.338
TTGCCCTGCACCATCCTCCGGC,sensor-assay potency score (higher = more potent),RERG,-0.458
TTGGGTCTCCACAACATCGCAG,sensor-assay potency score (higher = more potent),RET,-0.15
TTATCCTCATCGTCCATTCTTT,sensor-assay potency score (higher = more potent),REPS2,-0.725
TAAATATGGAATCTGAACCTTA,sensor-assay potency score (higher = more potent),REPS2,-0.238
TTTGACACAGTCAAACATCTAT,sensor-assay potency score (higher = more potent),REPS2,-0.0627
TTAATTTGCTTGTCTTTTGGAC,sensor-assay potency score (higher = more potent),RERG,-0.0136
TTGGATATCTTGGAAACCCAGT,sensor-assay potency score (higher = more potent),RET,-0.723
TCGTTCTTGATGAACCTCCTTG,sensor-assay potency score (higher = more potent),REPS2,-0.785
TAGATTTGAAGTGATACTGTAG,sensor-assay potency score (higher = more potent),REST,0.294
TCGTCGTACACGGTCACCGGGA,sensor-assay potency score (higher = more potent),RET,-0.762
TACACTTGTAGACTCGCTCATT,sensor-assay potency score (higher = more potent),REST,-0.726
TTTAACTGGAATCCGACCCTGG,sensor-assay potency score (higher = more potent),RET,0.235
TTGAACTCCACCACGGCGCTGG,sensor-assay potency score (higher = more potent),RET,0.715
TTTCTTTTTGATATTTCGCTTG,sensor-assay potency score (higher = more potent),RGS9,-0.178
TTTACCTTGACTTCATTCGGAT,sensor-assay potency score (higher = more potent),RGS9,0.0975
TTAAATACACTTTCAAAGCTGT,sensor-assay potency score (higher = more potent),RNPC3,0.272
